Source: PubChem (several laboratories)
Calb biofilm kill = kills Candida albicans biofilms | C. albicans biofilm + clotrimazole, Alamar Blue | inhibition, % at 6 µM | hit rate 0.14% among 85,000 | AID 834;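 active = inhibition above 20%; inactive = inhibition below 20%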;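 also: preformed 24 hr biofilms exposed to compound for 48 hr; 0% = biofilm without compound and 100% = blank killed by clotrimazole plus chlorhexidine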
PostGolgi yeast = growth inhibition of a yeast mutant, post-Golgi transport screen; post-Golgi transport phenotypic cell assay; inhibition, % at 10 µM; hit rate 0.9% among 98,000; AID 739;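 also: yeast cells grown in 1536-well plates; yeast grown about 18 h at 30C before absorbance read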
PostGolgi ctrl = growth of the yeast control strain, post-Golgi counter-screen | inhibition, % at 10 µM | hit rate 5% among 98,000 | efflux-deficient yeast background strain, growth absorbance A615, 16 h | AID 738
EphB4 antag = EphB4-ephrin-B2 interaction antagonism | inhibition, % at 7 µM | AID 720 | hit rate 0.15% among 97,000 | EphB4 LBD / TNYL-RAW-Alexa532 peptide, fluorescence polarization;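 active = inhibition above the screen-wide mean inhibition plus 3 SD, cut at about 15% in these data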;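 also: 0% = DMSO wells and 100% = excess unlabeled TNYL-RAW peptide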
Target sequence (P54760 whole entry, looked up, the tested form may be a part): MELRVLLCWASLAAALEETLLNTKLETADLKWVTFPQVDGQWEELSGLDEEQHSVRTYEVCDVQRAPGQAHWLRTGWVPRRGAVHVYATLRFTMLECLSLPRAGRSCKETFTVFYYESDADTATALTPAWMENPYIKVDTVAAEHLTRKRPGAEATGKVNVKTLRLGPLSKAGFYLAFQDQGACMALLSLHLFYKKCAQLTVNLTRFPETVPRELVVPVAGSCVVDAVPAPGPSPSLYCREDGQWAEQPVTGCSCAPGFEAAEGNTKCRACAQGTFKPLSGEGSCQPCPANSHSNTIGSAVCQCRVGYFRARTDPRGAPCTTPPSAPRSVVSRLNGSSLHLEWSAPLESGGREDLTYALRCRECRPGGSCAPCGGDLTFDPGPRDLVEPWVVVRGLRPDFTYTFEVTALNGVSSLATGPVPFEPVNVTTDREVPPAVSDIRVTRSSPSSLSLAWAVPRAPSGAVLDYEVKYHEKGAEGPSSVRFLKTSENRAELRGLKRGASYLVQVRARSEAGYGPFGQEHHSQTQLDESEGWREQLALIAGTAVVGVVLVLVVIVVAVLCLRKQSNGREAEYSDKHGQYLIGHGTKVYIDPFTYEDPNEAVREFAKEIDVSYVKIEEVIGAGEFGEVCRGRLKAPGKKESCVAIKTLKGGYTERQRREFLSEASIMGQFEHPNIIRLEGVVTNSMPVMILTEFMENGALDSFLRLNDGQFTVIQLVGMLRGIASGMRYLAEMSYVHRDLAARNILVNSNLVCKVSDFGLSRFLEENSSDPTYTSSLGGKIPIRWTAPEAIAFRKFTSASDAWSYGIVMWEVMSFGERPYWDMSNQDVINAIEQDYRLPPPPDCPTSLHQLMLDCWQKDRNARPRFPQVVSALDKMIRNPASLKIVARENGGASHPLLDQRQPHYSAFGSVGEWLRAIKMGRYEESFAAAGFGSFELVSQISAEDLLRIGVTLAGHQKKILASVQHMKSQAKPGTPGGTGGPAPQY
Starred values were filed as active, the others as inactive; / = not tested or not shown. In the library only some 5.2% were active in any assay of this set; here they are far more common. Rule as the data show it, unless noted: active = inhibition above about 30%; inactive = the rest.

SMILES	Calb biofilm kill	PostGolgi yeast	PostGolgi ctrl	EphB4 antag
Cc1nc(NC(=O)c2ccco2)sc1-c1csc(Nc2ccc(Cl)cc2)n1	/	-7	39*	1
COc1ccc2cnn(-c3ccccc3)c(=O)c2c1OC	5	4	4	-3
COCc1cc(Sc2ccc(Br)cc2)nc(-c2ccccc2)n1	/	-3	11	-1
Cc1ccc(NC(=O)c2ccccc2OCC(=O)c2ccccc2)cc1	/	2	8	9
O/N=C/c1ccccc1OCc1ccc(Cl)cc1	/	7	77*	-8
O=C1Nc2ccccc2C12NCCc1c2[nH]c2ccccc12 (stereo not drawn)	2	3	-6	-8
CS(=O)(=O)Nc1ccc(OCc2ccccc2)cc1	4	2	31*	-1
Cc1ccc2[nH]c3c(c2c1)CCC3=O	5	1	5	7
COc1ccccc1OCC(=O)N(Cc1nc(-c2ccc(Cl)cc2)no1)C(C)C	0	-8	46*	-2
Cc1ccnc(NS(=O)(=O)c2ccc(NC(=O)c3c(-c4ccccc4Cl)noc3C)cc2)n1	5	/	/	6
C=C(C)Cn1c(CCNC(=O)C(C)C)nc2ccccc21	5	-6	41*	2
COc1ccc(C)cc1NC(=O)COC(=O)c1c(C)noc1C	2	1	9	4
Cc1ccc(-n2c(Cc3cccn3C)nnc2SCC(=O)Nc2nnc(C)s2)cc1	2	13	-2	4
CCCn1c(NC(=O)C2CCN(S(=O)(=O)c3cccs3)CC2)nc2ccccc21	7	1	32*	-5
Cc1[nH]nc(-c2ccc(OCc3cnn(-c4ccccc4)c3)c(C)c2O)c1Oc1ccccc1	/	-6	8	-8
Cc1ccc(S(=O)(=O)N2CCCC2c2nc3ccccc3s2)cc1 (stereo not drawn)	/	-2	15	3
COc1cc(C2=NOC(C(=O)Nc3ccc(C)cc3)C2)cc(OC)c1OC (stereo not drawn)	3	15	31*	3
O=C(c1ccco1)c1nnn(Cc2ccccc2)c1-c1ccccc1	10	12	10	-2
O=C(Cn1nc(-c2ccc(Cl)cc2)c2ccccc2c1=O)Nc1cccnc1	2	2	12	-2
Cc1ccc(C(=O)Nc2nc3ccccc3n2CCN2CCCC2)cc1	5	0	-13	4
O/N=C(\c1ccc(Cl)cc1Cl)c1ncc(C(F)(F)F)cc1Cl	-1	0	59*	-1
COCCn1c(SCCCC(=O)c2ccc(Br)cc2)nnc1-c1ccncc1	4	-10	36*	-3
CCCn1c(NC(=O)c2ccc(C)cc2)nc2ccccc21	6	-8	0	-2
O=C(Cc1ccc(Br)cc1)c1ccc(O)cc1O	/	-3	30*	-3
CCn1nc([N+](=O)[O-])c(C(C#N)c2nc3cc(C(F)(F)F)ccc3s2)c(Cl)c1=O (stereo not drawn)	/	17	36*	-4
SMILES	Calb biofilm kill	PostGolgi yeast	PostGolgi ctrl	EphB4 antag
Cc1cc(Oc2ccc(C#N)cc2)nc(NCc2ccccc2)n1	-6	4	31*	7
CCn1c(C(=O)N2CCc3ccccc3C2)cc2oc3ccccc3c21	3	-2	34*	7
O=C(NC1CCCCC1)c1cccc(COCC(F)(F)F)c1	2	/	/	-2
O=C(O)c1ccc(S(=O)(=O)NC2CCCCC2)cc1	9	-9	-11	-3
CCOC(=O)N1CCN(C(=O)CSCC(=O)Nc2nc(-c3cccs3)cs2)CC1	10	/	/	1
CCC(=O)c1ccc(O)c(CC=C(C)C)c1	/	7	31*	9
O=C(Nc1cccc(Cl)c1)N(CCCN1CCOCC1)Cc1ccccc1F	3	0	4	-5
O=C(O)CCSCCC(=O)O	/	33*	7	/
CC1CCCCN1C(=O)CSCC(=O)Nc1nc(-c2cccs2)cs1 (stereo not drawn)	-4	-1	73*	/
CNc1cc(CSC)nc(SCc2ccc(Cl)cc2Cl)n1	/	-10	39*	2
O=C(CCc1ccccc1)Nc1nc2n(n1)C(c1ccc(Cl)cc1)CC(=O)N2 (stereo not drawn)	7	-4	46*	0
CCNc1nc(N2CCOCC2)nc(N(c2ccccc2)c2ccccc2)n1	10	-5	9	2
CCOC(=O)c1c(CN2CCCCC2C)oc2ccc(OC)cc12 (stereo not drawn)	4	30*	-1	-12
